Bioassay records (PubChem BioAssay)
MCF10A rereplic: induces DNA re-replication in MCF 10a normal breast cells. MCF 10A DNA re-replication, Hoechst nuclear intensity, 48 h. Potency, µM (doses to about 46.1 µM), for inactives: at the top dose activity, positive = re-replication, hits mostly activators. 350,000 compounds, 2.9% hits. AID 624296; also: % of control where 0% means no effect; nearly all actives have a fitted effect of over 50% in size
HT1080-NT tox: kills 2HG-producing HT-1080-NT fibrosarcoma cells; HT-1080-NT fibrosarcoma viability, CellTiter-Glo ATP luminescence, 48 h; Potency, µM (doses to about 46.1 µM), for inactives: at the highest dose activity, negative = less viability, actives largely listed as cytotoxic; 360,000 compounds, 1.6% hits; AID 686970;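 also: NT is the 2HG producing partner of a matched IDH1 knockdown line; 0% = DMSO-treated cells and -100% = media-only wells without cells; nearly all actives have a fitted effect of over 55% in size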
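HT-1080-NT; 750 cells/well; 5% FBS RPMI; 48 h compound, 37 degrees C; CellTiter-Glo luminescence; curve fitting and curve-class assignment.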
HT1080 IDH1KD tx: toxicity to HT-1080 IDH1 knockdown cells (counter line) | HT-1080 IDH1 knockdown viability, ATP luminescence, 48 h | Potency, µM (series often up to 46.1 µM), for the others: top-dose activity, negative = toxicity, hits mostly cytotoxic | 360,000 compounds, 2% hits;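 also: 0% = DMSO wells and -100% = cell-free medium wells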
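CellTiter-Glo luminescence after 48 h compound exposure at 37 degrees C of IDH1-knockdown HT-1080 cells in 5% FBS RPMI. %Activity scaled between DMSO wells and cell-free media wells, with curves fitted and assigned curve classes.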
KB-3-1 cytotox: KB-3-1 parental cell cytotoxicity; KB-3-1 viability, CellTiter-Glo ATP luminescence, 72 h; 400,000 compounds, 1.4% hits; Potency, µM (series often up to 46.1 µM), most hits filed as cytotoxic; AID 1347075; also: % is scaled to controls: 0 for no effect and ±100 for the full control effect; nearly all actives have a fitted effect of over 60% in size
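KB-3-1 cells, DMEM (no phenol red) + 10% FBS; compound by pin transfer, 72 h, 37 °C. Readout: CellTiter-Glo luminescence after 10 min. Data normalized, curve-fitted.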
KB-V1 MDR tox: KB-V1 MDR subline cytotoxicity; KB-V1 MDR cells viability, CellTiter-Glo, 72 h; Potency, µM (highest dose often 46.1 µM), usual class: cytotoxic; 400,000 compounds, 3.4% hits; AID 1347076; also: % is scaled to controls: 0 for no effect and ±100 for the full control effect; nearly all actives have a fitted effect of over 60% in size
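Potencies derive from concentration-effect curves fitted to normalized luminescence (CellTiter-Glo) of KB-V1 cells treated for 72 h at 37 degrees C in phenol-red-free DMEM containing 10% FBS.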
SW480 rereplic: inducers of DNA re-replication in SW480 colon cancer cells. SW480 DNA re-replication, Hoechst DNA content imaging, 48 h. Potency, µM (top dose mostly 46.1 µM), inactives show at the highest dose re-replication activation, actives largely listed as activators. 340,000 compounds, 1.8% hits. AID 624297; also: % of control where 0% means no effect; nearly all actives have a fitted effect of over 55% in size
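Readout is total intensity of Hoechst-stained nuclei, excited at 405 nm and collected at 500-530 nm. Compound treatment lasted 48 hr at 37 C in 5% CO2 before staining.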
Numbers without * were called inactive; i = inactive; ? = inconclusive; nt = no result shown; ! = not confirmed by another sample; [ ] = remark or other dose. Shown are actives, neighbours in structure and some others; about 8% of the full set was active somewhere. Calls follow the shape of the dose curve; as a rule, active = well fitted curve in the direction sought with a large enough effect; inconclusive = small, poorly fitted or top-dose-only effect, or another doubt; inactive = no such curve, though single readings can be large; an effect the other way counts as inactive or inconclusive. Potency is read from the fitted curve at half-maximal effect.

SMILES | MCF10A rereplic | HT1080-NT tox | HT1080 IDH1KD tx | KB-3-1 cytotox | KB-V1 MDR tox | SW480 rereplic
COc1cc(C(=O)ON=C2C=C(C)C(=O)C(C)=C2)cc(OC)c1OC | ? | -6% | -9% | i | i | ?
CC1CN(CC(O)COC(c2ccc(Cl)cc2)c2ccc(Cl)cc2)CC(C)O1 (centres undefined) | 7.3µM* | ? | ? | ? | ? | -7%
COC(=O)c1sccc1NC(=O)CSc1ccccc1N | ? | -6% | -4% | i | i | -54%
O=C(N/N=C/c1cc([N+](=O)[O-])ccc1O)c1cccc(NC(=O)c2cccc(Cl)c2)c1 | -14% | -1% | -13% | i | i | 2.3µM*
O=c1cc(CSc2ccc(Cl)cc2)nc(-c2ccccn2)[nH]1 | ? | -17% | -29% | 13µM* | i | 18%
O=C(NCc1cccnc1)c1ccc(COc2ccc(Cl)cc2)cc1 | 8% | -21% | ? | i | i | ?
CCN1/C(=C/c2ccc3ccccc3[n+]2CC)C=Cc2ccccc21 | -1% | 6.5µM* | 8.2µM* | 0.82µM* | ? | 1%
COc1ccc(CCNC(=O)CSc2nc3[nH]ncc3c(=O)n2-c2ccccc2Br)cc1OC | 0% | 1% | 2% | i | i | 1%
CC(NC(=O)COC(=O)c1ccc(S(=O)(=O)N2CCOCC2)cc1)c1ccccc1 (centres undefined) | -3% | -1% | -2% | i | i | 8%
Cc1ccc(/C=N/NC(=O)c2cc(-c3ccc(C)o3)[nH]n2)cc1 | 4.6µM* | ? | 21µM* | ? | ? | ?
O=C(c1ccccc1)c1ccccc1N1C(=O)C=CC1=O | 5.2µM* | 16µM* | ? | i | i | ?
Cc1ccc(C(C)C)c(OCC(O)CN(C)Cc2ccccc2)c1 (centres undefined) | ? | ? | ? | i | i | 21µM*
Cc1cc(Nc2n[nH]c(N)c2C#N)ccc1F | 0% | -4% | 7% | i | i | ?
O=C(CSc1ccc2nnc(CCNC(=O)c3ccccc3)n2n1)Nc1ccccc1F | 0% | 3% | 15% | i | i | -8%
CCC1(C)SC(NC(C)=O)=NN1C(C)=O (centres undefined) | -2%[9.22 µM] | 2% | -3% | i | i | -19%
O=C(Nc1nc2ccccc2s1)c1cnccn1 | 3.3µM* | 2.8µM* | ? | i | i | 15µM*
CC(C)CN1C(=O)c2ccc(C(=O)Nc3nccs3)cc2C1=O | -1% | -4% | -6% | i | i | -6%
CC(C)C(=O)Nc1ccc(-c2ccc3nncn3n2)cc1 | 0% | ? | 23% | i | i | 10%
O=C(O)Cc1ccc(C(=O)c2ccc(Cl)cc2Cl)s1 | 1% | 6% | 19% | i | i | -2%
O=C(N/N=C/c1cc(Cl)c(O)c(Cl)c1)c1cc2c(ccc3ccccc32)o1 | ? | -3% | ? | i | i | 15µM*
Cc1cc(S(=O)(=O)NCC(c2ccccc2)c2ccccc2)ccc1-n1cnnn1 | 4% | -11% | -11% | i | 18µM* | -8%
CCCCCNc1nc2sc3c(c2c(=O)n1-c1cccc(Cl)c1)CCN(C)C3 | ? | 15µM* | ? | ? | i | 1%[9.22 µM]
C=CCc1ccccc1OCC(O)CN1CCOCC1 (centres undefined) | 9% | 2% | -1% | i | i | 12µM*
Cc1ccc(NS(=O)(=O)c2ccc3c(c2)c(=O)n(C)c(=O)n3C)cc1F | 23% | 16µM* | ? | 18µM* | ? | ?
O=C(Nc1ccc(Cl)cc1)c1cccc(N2C(=O)C3C4CCC(C4)C3C2=O)c1 (centres undefined) | 56% | -6% | -4% | ? | 8.2µM* | 14%
SMILES | MCF10A rereplic | HT1080-NT tox | HT1080 IDH1KD tx | KB-3-1 cytotox | KB-V1 MDR tox | SW480 rereplic
COc1cc2nc(N3CCCCC3)nc(NC3CCN(Cc4ccccc4)CC3)c2cc1OC | nt | 14µM* | 10µM* | nt | nt | nt
c1cc(-c2ccc(N3CCOCC3)cc2)n2ccnc2c1 | nt | 1% | 12% | i | i | nt
COCCN(CC(=O)Nc1ccccc1C(F)(F)F)C(=O)/C=C/c1cc(Cl)c2c(c1)OCO2 | -3% | -3% | -5% | i | i | -14%
O=C(c1ccncc1)N1CCN(CCc2ccccc2)CC1 | 18µM* | -3% | 2% | i | i | ?
O=C(COc1cccc(Cl)c1)N/N=C\c1cc2ccccc2nc1Cl | ? | 7% | 4% | i | ? | 0%
CC(C)N=C(NC#N)SCc1ccccc1F | -18% | -3% | -1% | i | ? | -1%
OC[C@H]1O[C@@H](c2nc(-c3ccccc3Br)no2)[C@H](O)[C@@H]1O | nt | 10µM* | 15µM* | 7.3µM* | ? | nt
Cc1ccc(S(=O)(=O)N2CCC(=O)N(C(COCc3ccc(Cl)c(Cl)c3)Cc3ccccc3)CC2)cc1 (centres undefined) | 23µM* | -3% | 1% | i | i | -36%
CCOC(=O)c1ccc(N=Cc2c(O)c3ccccc3oc2=O)cc1 | 4% | -17% | ? | i | i | 22%
CN1CCN(C(=O)C2=C[C@H](c3csc4ccccc34)C[C@H](OCc3ccc(CO)cc3)O2)CC1 | 3% | -12% | -11% | i | i | -6%
O=C1C=CC(=O)N1c1ccccc1N1C(=O)C=CC1=O | ? | 6.5µM* | 5.8µM* | ? | 26µM* | 2.3µM*
CCC(C)NC(=O)CCSc1nc(-c2ccc(OC)cc2)cc(C(F)(F)F)n1 (centres undefined) | nt | nt | nt | i | ? | nt
Nn1cc(-c2ccccc2)nc1SCC(=O)NCC(F)(F)F | 8% | -1% | 3% | i | i | -19%
CC(=O)NC(Cc1ccc(F)cc1)C(=O)NC1CCN(c2ncccc2[N+](=O)[O-])CC1 (centres undefined) | 0.82µM* | 10% | 1% | i | i | -33%
Cc1c(C(=O)Nc2cccnc2)oc2ccc(Br)cc12 | ? | ? | ? | 8.2µM* | 3.3µM* | ?
COCCn1c(C)cc(C(=O)CSc2nncn2-c2ccccc2)c1C | 1% | -1% | 11% | i | 10µM* | 0%
CCN1C(=O)[C@@H]2[C@H](C1=O)[C@@H]1C(=O)Nc3ccccc3C(=O)N1[C@@H]2c1cccc(C)c1 | 8% | ? | 24% | i | i | 4%
